Experimental data published in PubChem BioAssay AID1159580 (chemical genetic matrix, 2015).
“And” between values parts separate entries of the source, which are not always exact repeats. Identical values can stand only once. The whole screen tested about 5,500 compounds, of which about 2,000 (36%) were called active. About 18% were inconclusive and are not listed. No stated cut-off is given here; in the data, active means normalized growth mostly below about 0.91 (no sharp cut-off); inconclusive means no clear call, values can overlap the other calls; inactive means mostly above about 0.92. The list shows a part of the results.

Experiment: chemical genetic growth profiling, strain panel (AID 1159580);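 further: tested at 20 µM; growth read once vehicle control cultures reached saturation at 30 °C; 1 = growth at the plate median or of vehicle wells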
Conditions: S. cerevisiae deletion strains, growth OD
[1] = locus YHR030C, strain SLT2, stronger effect = lower value
[2] = locus YHR079C, strain IRE1, stronger effect = lower value
[3] = locus YJL095W, strain BCK1, stronger effect = lower value
[4] = locus YJR066W, strain TOR1, stronger effect = lower value
[5] = locus YLR113W, strain HOG1, stronger effect = lower value
[6] = locus YNL183C, strain NPR1, stronger effect = lower value
[7] = locus YOR231W, strain MKK1, stronger effect = lower value
[8] = locus YPL256C, strain CLN2, stronger effect = lower value

Measured: normalized growth

O=C(O)c1cc(=O)c(O)c2c(O)c(O)c(O)cc2c1
inactive: locus YDL005C, strain med2, stronger effect = lower value 0.953 | locus YGL227W, strain vid30, stronger effect = lower value 0.944 | locus YKR091W, strain srl3, stronger effect = lower value 0.934 | locus YMR125W, strain sto1, stronger effect = lower value 0.89
active: locus YAL021C, strain ccr4, stronger effect = lower value 0.0892 | locus YAL026C, strain drs2, stronger effect = lower value 0.216 | locus YAL030W, strain snc1, stronger effect = lower value 0.757 | locus YBL061C, strain skt5, stronger effect = lower value 0.639 | locus YBR009C, strain hhf1, stronger effect = lower value 0.694 | locus YBR023C, strain chs3, stronger effect = lower value 0.549 | locus YBR171W, strain sec66, stronger effect = lower value 0.812 | locus YBR231C, strain swc5, stronger effect = lower value 0.483 | locus YBR279W, strain paf1, stronger effect = lower value 0.754 | locus YCL011C, strain gbp2, stronger effect = lower value 0.72 | locus YCL016C, strain dcc1, stronger effect = lower value 0.809 | locus YCL061C, strain MRC1, stronger effect = lower value 0.651 | locus YCL069W, strain vba3, stronger effect = lower value 0.69 | locus YCR088W, strain abp1, stronger effect = lower value 0.707 | locus YDL040C, strain nat1, stronger effect = lower value 0.906 | locus YDR001C, strain nth1, stronger effect = lower value 0.846 | locus YDR069C, strain doa4, stronger effect = lower value 0.161 | locus YDR137W, strain rgp1, stronger effect = lower value 0.142 | locus YDR159W, strain sac3, stronger effect = lower value 0.134 | locus YDR195W, strain ref2 0.481 | locus YDR297W, strain sur2, stronger effect = lower value 0.729 | locus YDR334W, strain swr1, stronger effect = lower value 0.353 | locus YDR335W, strain msn5, stronger effect = lower value 0.128 | locus YDR392W, strain spt3, stronger effect = lower value 0.708 | locus YEL003W, strain gim4, stronger effect = lower value 0.511 | locus YEL037C, strain rad23, stronger effect = lower value 0.552 | locus YEL061C, strain CIN8 (second series), stronger effect = lower value 0.756 | locus YER015W, strain faa2, stronger effect = lower value 0.488 | locus YER016W, strain bim1, stronger effect = lower value 0.84 | locus YER111C, strain swi4, stronger effect = lower value 0.14 | locus YER155C, strain BEM2 (second series), stronger effect = lower value 0.432 | locus YFR010W, strain ubp6, stronger effect = lower value 0.374 | locus YGL167C, strain pmr1, stronger effect = lower value 0.558 | locus YGL173C, strain kem1, stronger effect = lower value 0.352 | locus YGL240W, strain doc1, stronger effect = lower value 0.869 | locus YGL253W, strain hxk2, stronger effect = lower value 0.545 | locus YHR013C, strain ard1, stronger effect = lower value 0.546 | locus YHR027C, strain rpn1, stronger effect = lower value 0.422 | [1] 0.581 | [2] 0.546 | locus YHR142W, strain chs7, stronger effect = lower value 0.363 | locus YJL092W, strain hpr5, stronger effect = lower value 0.728 | locus YJL095W, strain BCK1 (second series), stronger effect = lower value 0.604 | [3] 0.575 | locus YJL115W, strain asf1, stronger effect = lower value 0.771 | locus YJL129C, strain trk1, stronger effect = lower value 0.235 | locus YJL154C, strain vps35, stronger effect = lower value 0.768 | locus YJL164C, strain tpk1, stronger effect = lower value 0.666 | locus YJL166W, strain qcr8, stronger effect = lower value 0.743 | locus YJL187C, strain SWE1, stronger effect = lower value 0.737 | [4] 0.312 | locus YKL160W, strain elf1, stronger effect = lower value 0.777 | locus YKR026C, strain gcn3, stronger effect = lower value 0.854 | locus YLL001W, strain dnm1, stronger effect = lower value 0.548 | locus YLL026W, stronger effect = lower value 0.804 | locus YLL041C, strain sdh2, stronger effect = lower value 0.897 | locus YLR027C, strain aat2, stronger effect = lower value 0.718 | [5] 0.525 | locus YLR221C, strain rsa3, stronger effect = lower value 0.685 | locus YLR258W, strain gsy2, stronger effect = lower value 0.787 | locus YLR262C, strain YPT6 (second series), stronger effect = lower value 0.483 | locus YLR320W, strain mms22, stronger effect = lower value 0.56 | locus YLR342W, strain FKS1, stronger effect = lower value 0.538 | locus YLR357W, strain rsc2, stronger effect = lower value 0.593 | locus YLR370C, strain arc18, stronger effect = lower value 0.347 | locus YLR384C, strain iki3, stronger effect = lower value 0.642 | locus YML120C, strain ndi1, stronger effect = lower value 0.193 | locus YMR058W, strain fet3, stronger effect = lower value 0.275 | locus YMR129W, stronger effect = lower value 0.815 | locus YMR205C, strain PFK2, stronger effect = lower value 0.547 | locus YMR231W, strain pep5, stronger effect = lower value 0.169 | locus YNL071W, strain lat1, stronger effect = lower value 0.873 | [6] 0.243 | locus YNL209W, strain ssb2, stronger effect = lower value 0.273 | locus YNL248C, strain rpa49, stronger effect = lower value 0.725 | locus YNL322C, strain KRE1 (second series), stronger effect = lower value 0.208 | locus YNR049C, strain mso1, stronger effect = lower value 0.79 | locus YOR001W, strain rrp6, stronger effect = lower value 0.544 | locus YOR070C, strain gyp1, stronger effect = lower value 0.849 | locus YOR080W, strain dia2, stronger effect = lower value 0.387 | locus YOR083W, strain WHI5, stronger effect = lower value 0.645 | locus YOR106W, strain vam3, stronger effect = lower value 0.295 | [7] 0.615 | locus YOR265W, strain rbl2, stronger effect = lower value 0.771 | locus YOR270C, strain vph1, stronger effect = lower value 0.198 | locus YOR290C, strain snf2, stronger effect = lower value 0.0962 | locus YPL051W, strain arl3, stronger effect = lower value 0.465 | locus YPL078C, strain atp4, stronger effect = lower value 0.124 | locus YPL106C, strain sse1, stronger effect = lower value 0.723 | locus YPL240C, strain hsp82, stronger effect = lower value 0.872 | [8] 0.567

COc1cc(C(=O)O)cc(OC)c1O
inactive: locus YBR021W, strain FUR4, stronger effect = lower value 1.08 | locus YBR229C, strain ROT2, stronger effect = lower value 0.951 | locus YCL029C, strain bik1, stronger effect = lower value 0.976 | locus YDL035C, strain GPR1, stronger effect = lower value 1.01 | locus YDL074C, strain BRE1, stronger effect = lower value 0.961 | locus YDL101C, strain DUN1, stronger effect = lower value 0.982 | locus YDL185W, strain tfp1, stronger effect = lower value 0.987 | locus YDL192W, strain arf1, stronger effect = lower value 0.98 | locus YDR101C, strain arx1, stronger effect = lower value 0.972 | locus YDR150W, strain NUM1, stronger effect = lower value 0.979 | locus YDR162C, strain NBP2, stronger effect = lower value 1.01 | locus YDR318W, strain mcm21, stronger effect = lower value 1 | locus YDR388W, stronger effect = lower value 0.978 | locus YDR502C, strain sam2, stronger effect = lower value 0.982 | locus YEL061C, strain CIN8, stronger effect = lower value 0.986 | locus YER110C, stronger effect = lower value 0.977 | locus YER155C, strain BEM2, stronger effect = lower value 1 | locus YER167W, strain BCK2, stronger effect = lower value 1 | locus YGL078C, strain dbp3, stronger effect = lower value 0.986 | locus YGL086W, strain mad1, stronger effect = lower value 0.978 | locus YGL248W, strain PDE1, stronger effect = lower value 0.985 | locus YGR135W, strain pre9, stronger effect = lower value 1.05 | locus YGR229C, strain SMI1, stronger effect = lower value 1.01 | locus YGR252W, strain gcn5, stronger effect = lower value 1.04 | [1] 1.04 and 0.994 | locus YHR079C, strain IRE1 (second series), stronger effect = lower value 0.977 | [2] 1.02 | locus YHR094C, strain hxt1, stronger effect = lower value 0.984 | locus YHR129C, strain ARP1, stronger effect = lower value 0.997 | locus YHR200W, strain rpn10, stronger effect = lower value 0.98 | locus YIL066C, strain RNR3, stronger effect = lower value 0.981 | locus YIL073C, strain SPO22, stronger effect = lower value 0.983 | locus YIL125W, strain kgd1, stronger effect = lower value 0.987 | locus YIR030C, strain dcg1, stronger effect = lower value 0.988 | [3] 1.03 and 0.981 | locus YJL134W, strain LCB3, stronger effect = lower value 0.994 | locus YJL168C, strain set2, stronger effect = lower value 0.975 | locus YJL187C, strain SWE1 (second series), stronger effect = lower value 0.971 | locus YJR043C, strain POL32, stronger effect = lower value 0.991 | [4] 0.96 | locus YJR075W, strain HOC1, stronger effect = lower value 0.997 | locus YKL009W, strain mrt4, stronger effect = lower value 0.983 | locus YKL068W, stronger effect = lower value 0.989 | locus YKL085W, strain MDH1 (second series), stronger effect = lower value 0.983 | locus YKL085W, strain MDH1, stronger effect = lower value 0.983 | locus YKR001C, strain vps1, stronger effect = lower value 0.981 | locus YLR039C, strain RIC1, stronger effect = lower value 0.952 | locus YLR058C, strain SHM2, stronger effect = lower value 0.98 | locus YLR102C, strain apc9, stronger effect = lower value 0.985 | [5] 1.01 | locus YLR262C, strain YPT6, stronger effect = lower value 0.963 | locus YLR268W, strain sec22, stronger effect = lower value 0.991 | locus YLR330W, strain CHS5, stronger effect = lower value 0.996 | locus YLR342W, strain FKS1 (second series), stronger effect = lower value 1.05 | locus YLR371W, strain rom2, stronger effect = lower value 0.965 | locus YLR418C, strain cdc73, stronger effect = lower value 1.01 | locus YML016C, strain PPZ1, stronger effect = lower value 0.984 | locus YML032C, strain rad52, stronger effect = lower value 0.975 | locus YML124C, strain tub3, stronger effect = lower value 0.979 | locus YMR078C, strain ctf18, stronger effect = lower value 0.977 | locus YMR223W, strain ubp8, stronger effect = lower value 1.04 | locus YMR307W, strain GAS1, stronger effect = lower value 1.01 | locus YNL067W, strain RPL9B, stronger effect = lower value 0.962 | locus YNL128W, strain TEP1, stronger effect = lower value 0.989 | [6] 0.979 | locus YNL233W, strain BNI4, stronger effect = lower value 0.982 | locus YNL250W, strain rad50, stronger effect = lower value 0.976 | locus YNL271C, strain bni1, stronger effect = lower value 0.987 | locus YNL298W, strain CLA4, stronger effect = lower value 0.994 | locus YNL307C, strain MCK1, stronger effect = lower value 0.987 | locus YNR052C, strain pop2, stronger effect = lower value 0.993 | locus YOL012C, strain htz1 1.1 | locus YOL147C, strain pex11, stronger effect = lower value 0.984 | locus YOR061W, strain CKA2, stronger effect = lower value 0.964 | locus YOR069W, strain VPS5, stronger effect = lower value 0.995 | locus YOR136W, strain idh2, stronger effect = lower value 0.971 | locus YOR144C, strain elg1, stronger effect = lower value 0.991 | locus YOR184W, strain ser1, stronger effect = lower value 0.992 | [7] 1.04 | locus YOR316C, strain cot1, stronger effect = lower value 0.97 | locus YPL241C, strain CIN2, stronger effect = lower value 0.999 | [8] 1.04 | locus YPR119W, strain clb2, stronger effect = lower value 0.97 | locus YPR141C, strain kar3, stronger effect = lower value 0.969 | locus YPR163C, strain tif3, stronger effect = lower value 0.989 | locus YPR167C, strain met16, stronger effect = lower value 0.988 | strain wtn01, stronger effect = lower value 1
